The values below come from PubChem BioAssay (NCATS).

Unmarked numbers belong to inactive results. Records with an inconclusive call do not appear. Active and inactive are the calls of the source. Calls follow the shape of the dose curve; as a rule, active = well fitted curve in the direction sought with a large enough effect; inconclusive = small, poorly fitted or top-dose-only effect, or another doubt; inactive = no such curve, though single readings can be large; an effect the other way counts as inactive or inconclusive. Where a SMILES comes first, the peptide text is derived from it. [ ]: non-standard residue; d: D form. dPhe(4-Cl) = N[C@H](Cc1ccc(Cl)cc1)C(=O)O; d2Nal = N[C@H](Cc1ccc2ccccc2c1)C(=O)O; dCit = NC(=O)NCCC[C@@H](N)C(=O)O; d3Pal = N[C@H](Cc1cccnc1)C(=O)O

Test [1] has as its target Glutathione peroxidase 1 (Homo sapiens) (UniProt P07203). The test is described as follows: Primary qHTS Assay for Inhibitors of Recombinant Selenoprotein Glutathione Peroxidase 1 (GPX1) (AID 1845191). Also: nearly all actives have a fitted effect of over 65% in size. As to activity, negative = inhibition: % is scaled to controls: 0 for no effect and ±100 for the full control effect. Summed up: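 NADPH consumption tracked by fluorescence at 340/450 nm between t=0 and t=15 min, room temperature. Final mix: 10 nM GPX1, 100 nM glutathione reductase, 1 mM GSH, 0.5 mM NADPH, 0.5 mM cumene hydroperoxide, 0.01% BSA; 30 min compound–enzyme preincubation.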

Test [2] has as its target Phospholipid hydroperoxide glutathione peroxidase GPX4 (Homo sapiens) (UniProt P36969). The test is described as follows: Primary qHTS Assay for Inhibitors of Recombinant Selenoprotein Glutathione Peroxidase 4 (GPX4) (AID 1845192). Also: nearly all actives have a fitted effect of over 65% in size. As to activity change, negative = inhibition: series mostly up to about 50 µM; % is scaled to controls: 0 for no effect and ±100 for the full control effect. Summed up: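 NADPH consumption followed by fluorescence at 340/450 nm, t=0 and after 15 min at room temperature. Reaction started with cumene hydroperoxide (0.5 mM final) after 30 min compound–GPX4 preincubation; final 200 nM GPX4, 100 nM GR, 1 mM GSH, 0.5 mM NADPH.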

Test [3] has as its target Luciferin 4-monooxygenase (Photinus pyralis) (UniProt P08659). Briefly: Primary firefly luciferase (FLuc) qHTS assay for identification of artifact compounds. (AID 1845220). Also: nearly all actives have a fitted effect of over 60% in size.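 As to activity change, negative = inhibition: series mostly up to about 54 µM; plate controls were DMSO vehicle for no effect and no enzyme for full effect.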 The gist of the method:
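Cell-free, 1536-well qHTS. Buffer pH 7.6 with 0.01% Tween-20 and 0.05% BSA; 10 uM D-luciferin, 10 uM ATP; 10 nM P. pyralis luciferase; luminescence after 5 min.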

Test [4] can be described thus: Primary fluorescence-based thiol-reactive (MSTI) qHTS assay for identification of artifact compounds. (AID 1845221). Also: nearly all actives have a fitted effect of over 65% in size. Also: potency is read from the fitted curve at half-maximal effect.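 As to activity change, negative = thiol reactive: series mostly up to about 54 µM; thiol-reactive compounds lower the probe fluorescence signal.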 Summed up: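 Curve-fitted percent inhibition (4-parameter Hill) derived from fluorescence, Ex 525/Em 598 nm, scaled with Acetyl-MSTI and MSTI; 1 h incubation at room temperature.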
(In general: qHTS replaces the single test concentration by a dilution series.)

Test [5] has as its system Nanoluciferase (engineered Oplophorus gracilirostris luciferase). Briefly: Primary Nanoluciferase (NLuc) qHTS assay for identification of artifact compounds. (AID 1845222).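 Also: series mostly up to about 54 µM; 0% = DMSO and -100% = no enzyme.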 Summed up:
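Compounds are pinned into diluted (1:55) conditioned medium of NLuc-expressing S16 cells and held 15 min at room temperature protected from light. Nano-Glo substrate follows, and luminescence is read 5 min later.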

A short description of test [6]: Primary redox qHTS assay for identification of artifact compounds. (AID 1845223).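 Also: 0% = DMSO and 100% = reference compound.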 Summed up: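 Redox-cycling detection via DTT (250 uM final) oxidation coupled to Amplex Red (25 uM)/HRP (250 mU/mL) in HBSS. 15 min preincubation plus 30 min after DTT, room temperature. Ex/Em 525/598 nm; 4-parameter Hill fit against DMSO and 10 uM DA3003.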

Chain of Glutathione peroxidase 1 (Homo sapiens) (P07203 whole entry, looked up): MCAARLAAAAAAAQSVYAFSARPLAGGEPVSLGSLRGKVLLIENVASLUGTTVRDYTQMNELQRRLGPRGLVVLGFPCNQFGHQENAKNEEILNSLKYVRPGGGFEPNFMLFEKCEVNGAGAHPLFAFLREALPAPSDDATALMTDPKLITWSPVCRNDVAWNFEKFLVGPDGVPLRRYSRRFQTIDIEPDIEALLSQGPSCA
Chain of Phospholipid hydroperoxide glutathione peroxidase GPX4 (Homo sapiens) (P36969 whole entry, looked up): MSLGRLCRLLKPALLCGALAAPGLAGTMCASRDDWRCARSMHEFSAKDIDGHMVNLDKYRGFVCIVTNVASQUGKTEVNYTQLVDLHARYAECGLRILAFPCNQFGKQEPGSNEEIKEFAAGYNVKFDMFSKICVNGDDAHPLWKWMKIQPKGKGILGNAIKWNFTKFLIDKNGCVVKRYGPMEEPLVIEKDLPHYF

For the compound `CCCn1c(=O)c2[nH]c(-c3ccc(OCC(=O)O)cc3)nc2n(CCC)c1=O`, the Potency result in test [1], in test [2], in test [3], in test [4], in test [5] and in test [6] was “inactive” each time.
As for `O=C(c1ccccc1)c1ccc2nc(NC(=O)c3csc(C4CCN(c5ncnc6ccsc56)CC4)n3)[nH]c2c1`, the Potency result in test [1], in test [2], in test [3], in test [4], in test [5] and in test [6] was “inactive” throughout.
For the compound `C[C@@H]1O[C@@H](O[C@@H]2[C@@H](O)[C@@H](O[C@]3(CO)O[C@H](CO)[C@@H](O)[C@@H]3OC(=O)/C=C/c3ccc(O)cc3)O[C@H](CO)[C@H]2OC(=O)/C=C/c2ccc(O)cc2)[C@H](O)[C@H](O)[C@H]1O[C@@H]1O[C@@H](C)[C@H](O[C@@H]2OC[C@](O)(CO)[C@H]2O)[C@@H](O)[C@H]1O`, the Potency entry in test [1] and in test [2] was “inactive” throughout. In addition, the activity change, negative = inhibition in test [3] is -0.433% [at 11.6 µM]. Further, in test [4], the activity change, negative = thiol reactive is 79.7% [at 11.5 µM]. In addition, the activity, negative = inhibition in test [5] was 0% [at 11.6 µM]. Further, in test [6], the redox activity (% of DA3003) was 17.5% [at 11.5 µM].
Take `CC1(C)CC[C@]2(C(=O)O[C@@H]3O[C@H](CO)[C@@H](O)[C@H](O)[C@H]3O)CC[C@]3(C)C(=CCC4[C@@]5(C)C[C@@H](O)[C@H](O)[C@@](C)(CO)C5CC[C@]43C)C2[C@@H]1O` (stereo not given in full): the Potency entry in test [1], in test [2], in test [3], in test [5] and in test [6] was “inactive” in each case. Also, the Potency in test [4] is 3.16 µM (active).
Turning to `C=CC(C)(O)CC[C@H]1C(=C)CCC2[C@](C)(C(=O)O)CCC[C@@]21C` (stereo not given in full), the Potency entry in test [1], in test [2], in test [3], in test [4], in test [5] and in test [6] was “inactive” throughout.
For `CC(C)NCC(C(=O)N1CCN(c2ncnc3c2C(C)CC3O)CC1)c1ccc(Cl)cc1` (stereo not given), the Potency entry in test [1], in test [2], in test [3], in test [4], in test [5] and in test [6] was “inactive” in each case.
With `Cc1cccc(Oc2cnc(=O)[nH]c2)c1`, the Potency result in test [1], in test [2], in test [3], in test [4], in test [5] and in test [6] was “inactive” in each case.
For the compound `C/C=C/c1cc(OC)c2c(c1)[C@@H](C)[C@@H](c1ccc(O)c(OC)c1)O2`, the Potency entry in test [1], in test [2], in test [3], in test [4], in test [5] and in test [6] was “inactive” each time.
Turning to `NC(=O)c1csc(C2OC(CO)C(O)C2O)n1` (stereo not given), the Potency entry in test [1], in test [2], in test [3], in test [4], in test [5] and in test [6] was “inactive” throughout.
In the case of `CC(C)[C@@H]1C(=O)N(S(C)(=O)=O)[C@@H]2CCN(C(=O)/C=C/CN3CCCCC3)[C@H]21`, the Potency result in test [1], in test [2], in test [3], in test [4], in test [5] and in test [6] was “inactive” throughout.
As to `Cc1[nH]c2ccccc2c1C1=C(NCCc2ccc(F)cc2)C(=O)N(C)C1=O`, the Potency entry in test [1], in test [2], in test [3], in test [5] and in test [6] was “inactive” each time. Besides, the Potency in test [4] was 1.5 µM (active).
As to `OC[C@H]1O[C@@H](OC(CCCCc2ccc(O)cc2)CCc2ccc(O)cc2)[C@H](O)[C@@H](O)[C@@H]1O` (stereo not given in full), the Potency result in test [1], in test [2], in test [3], in test [4], in test [5] and in test [6] was “inactive” throughout.
Take `CC/C=C\CCO[C@@H]1O[C@H](CO)[C@@H](O)[C@H](O)[C@H]1O`: the Potency result in test [1], in test [2], in test [3], in test [5] and in test [6] was “inactive” each time. Also, in test [4], the Potency is 5.97 µM (active).
In the case of `C=C1C(O)C(O)C2(CC3C(C)=CCC4C(C)(CO)CCCC34C)OC2C1O` (stereo not given), the Potency result in test [1], in test [2], in test [3], in test [4], in test [5] and in test [6] was “inactive” throughout.
Consider `O=C1NC(=O)C(c2cn3c4c(cccc24)CCC3)C1c1c[nH]c2ccccc12` (stereo not given), for which the Potency entry in test [1], in test [2], in test [3], in test [4], in test [5] and in test [6] was “inactive” each time.
Take `CNCc1ccc(-c2cc(-c3nc(-c4ccc(S(=O)(=O)C(C)C)cc4)cnc3N)on2)cc1`: the Potency result in test [1], in test [2], in test [3], in test [4], in test [5] and in test [6] was “inactive” each time.
As for `C=C[C@H]1[C@H](O[C@@H]2O[C@H](CO)[C@@H](O)[C@H](O)[C@H]2O)OC=C(C(=O)OC)[C@H]1CCOC(=O)c1cc(O)c(O)c(O)c1`, the Potency result in test [1], in test [2], in test [3], in test [5] and in test [6] was “inactive” throughout. Moreover, in test [4], the Potency is 0.922 µM (active).
Turning to `CCc1cccc(CC)c1NC(=O)c1nn(C)c2c1CCc1cnc(Nc3ccc(C(=O)NC4CCN(C)CC4)cc3OC(F)(F)F)nc1-2`, the Potency entry in test [1], in test [2], in test [3], in test [4], in test [5] and in test [6] was “inactive” in each case.
On to `CC(=O)N[C@H](Cc1ccc2ccccc2c1)C(=O)N[C@H](Cc1ccc(Cl)cc1)C(=O)N[C@H](Cc1cccnc1)C(=O)N[C@@H](CO)C(=O)N[C@@H](Cc1ccc(O)cc1)C(=O)N[C@H](CCCNC(N)=O)C(=O)N[C@@H](CC(C)C)C(=O)N[C@@H](CCCN=C(N)N)C(=O)N1CCC[C@H]1C(=O)N[C@H](C)C(N)=O` (Ac-[d2Nal][dPhe(4-Cl)][d3Pal]SY[dCit]LRP[dA]-NH2), for which the Potency entry in test [1], in test [2], in test [3], in test [4], in test [5] and in test [6] was “inactive” throughout.
Turning to `CC1(C)CC[C@]2(C(=O)O)CC[C@]3(C)C(=CCC4[C@@]5(C)CC[C@H](O[C@@H]6O[C@H](CO)[C@@H](O)[C@H](O)[C@H]6O[C@@H]6O[C@H](CO)[C@@H](O)[C@H](O)[C@H]6O)[C@@](C)(CO)C5CC[C@]43C)[C@@H]2C1` (stereo not given in full), the Potency result in test [1], in test [2], in test [3], in test [4], in test [5] and in test [6] was “inactive” each time.
